Calls of active or inactive are those of the source. How the source made its calls: active means hit-call score of the fitted dose curve at least 0.9, where 1 is the maximum; inactive means score below 0.9.

The AC50 is the concentration at which the activity in the assay is half-maximal.

The experiment can be described thus: BSK_SAg_SRB: Viability Assessment in the BioMAP Diversity Plus: SAg Assay (AID 2283096).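 Further: hits may be either gain or loss of signal compared with DMSO.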 The conditions noted are these: primary human HUVEC with PBMC. On the procedure: BSK_SAg is a cell-based, multiplexed-readout assay that uses umbilical vein endothelium and peripheral blood mononuclear cells, a human vascular primary cell co-culture, with measurements taken at 24 hours after chemical dosing in a 96-well plate.BSK_SAg_SRB is an assay component measured in the BSK_SAg assay. It measures protein content, a form of viability reporter, as detected with absorbance signals by Sulforhodamine staining technology.Data from the assay component BSK_SAg_SRB was analyzed into 1 assay endpoint. This assay endpoint, BSK_SAg_SRB, was analyzed with bidirectional fitting relative to DMSO as the negative control and baseline of activity. Using a type of viability reporter, gain or loss-of-signal activity can be used to understand changes in the signaling. Furthermore, this assay endpoint can be referred to as a primary readout, because this assay has produced multiple assay endpoints where this one serves a signaling function. To generalize the intended target to other relatable targets, this assay endpoint is annotated to the cell morphology intended target family, where the subfamily is cell conformation.
The levels of cell surface (or secreted, indicated by the prefix "s") biomarker endpoints were measured by ELISA. Overt cytotoxicity to cells in confluent adherent cultures (all systems other than the BT system) was assessed by measuring total protein levels using sulforhodamine B (SRB) staining in parallel cultures at the time of biomarker measurements, indicated as SRB endpoints. For proliferation assays for adherent cell types, individual cell types are cultured at sub-confluence and relative cell numbers quantified by SRB staining at time points optimized for each system (48 h: 3C and CASM3C systems; 72 h: BT and HDF3CGF systems; 96 h: SAg system). SRB was performed by staining cells with 0.1% SRB after fixation with 10% TCA and reading wells at 560 nm.Viability and proliferation of PBMC (T cells) was quantified by Alamar Blue reduction for the SAg and BT systems. For PBMC viability (referred to as PBMC Cytotoxicity within the assay endpoint names), cells were plated (75,000/well in a 96-well plate) and then chemical samples added for 1 h before addition of activators, SEB and TSST-1 (20 ng/mL final concentration each). Cells were incubated for 90 h. Then, Alamar Blue (20 uL/well) (Invitrogen, Cat DAL1100) was added for 6 h, and the plates were read with a fluorescence microplate reader at 546/580 nm (excitation/emission). For PBMC proliferation, cells were plated and activated as above but incubated for only 16 h prior to addition of Alamar Blue. Plates were read after 6 h.
Take `CCCCCCCCN(C)CCCCCCCC`: the outcome was inactive. As for `C[C@]12CC[C@@H]3c4ccc(O)cc4CC[C@H]3[C@@H]1CC[C@H]2O`, the AC50 was 12.1 µM (active). The same measure, in the same setting: the result for `NC(=O)c1nc(-c2cccc(-c3cc(F)ccc3OCC(F)(F)C(F)(F)F)c2)n[nH]1` reads 32.7 µM (active); that for `CCN(CC)C(=O)c1cc(S(=O)(=O)Cc2ccccc2)c(N2CCC(c3ccccc3)CC2)cc1N(CC)CCN(C)C`, 12.7 µM (active). As to `Cc1ncc(CO)c(CO)c1O`, the outcome was inactive. With `CN1C(=O)N(c2ccccc2Br)Cc2cnc(Nc3ccc4c(c3)OCC(CO)O4)nc21` (stereo not given), the AC50 is 2.23 µM (active). Consider `CC[C@@H]1C[C@H](N(Cc2cc(C(F)(F)F)cc(C(F)(F)F)c2)C(C)=O)c2cc(C(F)(F)F)ccc2N1C(=O)OC(C)C`, for which the outcome was inactive. On to `NCc1cccc(C2CCN(C(=O)c3ccc(C#Cc4ccccc4F)o3)CC2)c1`, for which the AC50 is 15.2 µM (active). The same measure, in the same setting: the result for `CCOC(=O)O[C@H](C)OC(=O)c1ccc2c(c1)cc(C(=O)NC1CCN(C(C)C)CC1)n2Cc1cc(-c2ccc(Cl)s2)on1` reads 6.18 µM (active); that for `CCN(Cc1cccnc1)C(=O)c1cccc(Cl)c1[C@]1(C)C(=O)N(Cc2ccc(OC)cc2OC)c2ccc(Cl)cc21`, 5.81 µM (active).

For the compound `Oc1ccc2ccccc2c1`, the outcome was inactive.

For the compound `COc1cccc([C@H](O)C2CCN(CCc3ccc(F)cc3)CC2)c1OC`, the result was inactive. `Cc1c2ccccc2c(C)c2c1ccc1ccccc12`: the AC50 is 29.1 µM (active). `OCCO`: the outcome was inactive. As for `CN(C)c1ccc(C(=C2C=CC(=[N+](C)C)C=C2)c2ccc(N(C)C)cc2)cc1`, the AC50 was 7.53 µM (active).

With `CCCCOC(=O)c1ccc(O)cc1`, the outcome was inactive.

On to `CCN(Cc1cccc(S(=O)(=O)O)c1)c1ccc(C(=C2C=CC(=[N+](CC)Cc3cccc(S(=O)(=O)O)c3)C=C2)c2ccccc2S(=O)(=O)[O-])cc1`, for which the outcome was inactive. Regarding `COCC(C)OCC(C)OCC(C)O` (stereo not given), the result was inactive. For the compound `CCCCCCCCCCCC[N+](C)(C)C`, the AC50 was 25.8 µM (active).

`CCCCCCCCCCCO`: the outcome was inactive. Still for that read-out and setting: then `CC(O)CC(C)(C)O` (stereo not given), with “inactive”.

As to `O=C(OCCCCCCOC(=O)c1ccccc1)c1ccccc1`, the outcome was inactive. Consider `Cc1oc2c(NC(=O)c3c(Cl)cccc3Cl)cccc2c1C(C)(C)O`, for which the AC50 is 25.3 µM (active). As for `OC12N=C(c3ccccc3)SC1Cc1cc(Cl)ccc12` (stereo not given), the outcome was inactive. The same measure, in the same setting: the result for `CC[C@H](NC(=O)c1cc(F)ccc1NS(=O)(=O)c1cccc2cccnc12)c1ccccc1` reads “inactive”; that for `O=C(O)Cn1c(=O)n(Cc2ccc(Br)cc2F)c(=O)c2ccc(Cl)cc21`, “inactive”. Consider `COc1ccc2cc(S(=O)(=O)N[C@H](CC(=O)N[C@H](Cc3ccc(CN4[C@H](C)CCC[C@@H]4C)cc3)C(=O)N(C)C(C)C)c3ccc4c(c3)OCO4)ccc2c1`, for which the AC50 was 17.3 µM (active). On to `Cc1ccc2oc(CN(Cc3ccccc3)C(=O)Nc3c(F)cc(F)cc3F)c(-c3ccc(Cl)cc3)c2c1`, for which the result was inactive. As for `CN(C)C(=O)C1(N2CCCCC2)CCN(CC[C@@]2(c3ccc(Cl)c(Cl)c3)CN(C(=O)c3ccccc3)CCO2)CC1`, the AC50 was 14 µM (active). Consider `Cc1cn([C@H]2C[C@H](N=[N+]=[N-])[C@@H](CO)O2)c(=O)[nH]c1=O`, for which the result was inactive.

Turning to `CCCCCCCCCCCCO`, the AC50 is 31.3 µM (active). Take `CC(=O)N1CCN(c2ccc(OC[C@H]3CO[C@](Cn4ccnc4)(c4ccc(Cl)cc4Cl)O3)cc2)CC1`: the AC50 was 24.7 µM (active). On to `COc1cc(C(=O)NC2CCN(C)CC2)ccc1Nc1ncc2c(n1)N(C1CCCC1)CC(F)(F)C(=O)N2C`, for which the AC50 is 18.6 µM (active). `CC1(C)NC(=O)N(c2ccc([N+](=O)[O-])c(C(F)(F)F)c2)C1=O`: the result was inactive. Same read-out and setting: the result for `O=C(O)Cc1cc(I)c(Oc2ccc(O)c(I)c2)c(I)c1` reads “inactive”. As to `Clc1ccccc1C(c1ccccc1)(c1ccccc1)n1ccnc1`, the half-maximal activity concentration (AC50) is 24.4 µM (active). For the compound `Clc1cc(Cl)c2c(c1)N=C1CCCCCN1C2`, the result was inactive.

With `CCCC(=O)OCCC(C)C`, the outcome was inactive. The same measure, in the same setting: the result for `CC1=CC(=O)/C(=C(/C)O)C(=O)O1` reads “inactive”. Still for that read-out and setting: the result for `CCCOC(=O)c1cc(O)c(O)c(O)c1` reads “inactive”.

The record behind these values is PubChem BioAssay (EPA / NIEHS).
